# Measurements from PubChem BioAssay AID1159580 (chemical genetic matrix, 2015).
# Hit rate of the full screen: of about 5,500 compounds, about 2,000 (36%) were called active. Roughly 18% stayed inconclusive and do not appear here. Some of the results follow. A number with no mark means an inactive call. Cut-off read from the data, not from the text of the source: active = normalized growth mostly below about 0.91 (no sharp cut-off); inconclusive = no clear call, values can overlap the other calls; inactive = mostly above about 0.92.
# Assay: chemical genetic growth profiling, strain panel (AID 1159580);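 note: tested at 20 µM; growth read once vehicle control cultures reached saturation at 30 °C; 1 = growth at the plate median or of vehicle wells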
# Settings: S. cerevisiae deletion strains, growth OD
structure (smiles),measurement,setting,value
O=c1c2ccccc2nc2n1CCc1c-2[nH]c2ccccc12,normalized growth,"locus YAL013W, strain DEP1, stronger effect = lower value",1.02
same,normalized growth,"locus YAL040C, strain CLN3, stronger effect = lower value",0.981
same,normalized growth,"locus YCL061C, strain MRC1 (second series), stronger effect = lower value",1.01
same,normalized growth,"locus YDR150W, strain NUM1, stronger effect = lower value",1.01
same,normalized growth,"locus YDR363W, strain ESC2, stronger effect = lower value",1.02
same,normalized growth,"locus YER002W, strain NOP16, stronger effect = lower value",0.996
same,normalized growth,"locus YGR078C, strain PAC10, stronger effect = lower value",1
same,normalized growth,"locus YJR075W, strain HOC1, stronger effect = lower value",1.02
same,normalized growth,"locus YMR263W, strain SAP30, stronger effect = lower value",1.01
same,normalized growth,"locus YMR307W, strain GAS1, stronger effect = lower value",0.999
same,normalized growth,"locus YNL128W, strain TEP1, stronger effect = lower value",0.964
same,normalized growth,"locus YNL153C, strain GIM3, stronger effect = lower value",0.928
same,normalized growth,"locus YNL175C, strain NOP13, stronger effect = lower value",0.945
same,normalized growth,"locus YNL197C, strain WHI3, stronger effect = lower value",0.97
same,normalized growth,"locus YNL224C, strain SQS1, stronger effect = lower value",0.982
same,normalized growth,"locus YNL322C, strain KRE1, stronger effect = lower value",1.02
same,normalized growth,"locus YOR083W, strain WHI5 (second series), stronger effect = lower value",0.906
same,normalized growth,"locus YPL055C, strain LGE1, stronger effect = lower value",1.02
same,normalized growth,"locus YPL241C, strain CIN2, stronger effect = lower value",1
CCOc1ccc2nc3cc(N)ccc3c(N)c2c1,normalized growth,"locus YAL021C, strain ccr4, stronger effect = lower value",0.749 (active)
same,normalized growth,"locus YAL026C, strain drs2, stronger effect = lower value",0.607 (active)
same,normalized growth,"locus YAL030W, strain snc1, stronger effect = lower value",0.63 (active)
same,normalized growth,"locus YBL061C, strain skt5, stronger effect = lower value",0.745 (active)
same,normalized growth,"locus YBR009C, strain hhf1, stronger effect = lower value",0.353 (active)
same,normalized growth,"locus YBR023C, strain chs3, stronger effect = lower value",0.721 (active)
same,normalized growth,"locus YBR171W, strain sec66, stronger effect = lower value",1.07
same,normalized growth,"locus YBR231C, strain swc5, stronger effect = lower value",0.702 (active)
same,normalized growth,"locus YBR279W, strain paf1, stronger effect = lower value",0.51 (active)
same,normalized growth,"locus YCL011C, strain gbp2, stronger effect = lower value",0.447 (active)
same,normalized growth,"locus YCL016C, strain dcc1, stronger effect = lower value",0.462 (active)
same,normalized growth,"locus YCL061C, strain MRC1, stronger effect = lower value",0.846 (active)
same,normalized growth,"locus YCL069W, strain vba3, stronger effect = lower value",0.834 (active)
same,normalized growth,"locus YCR088W, strain abp1, stronger effect = lower value",0.695 (active)
same,normalized growth,"locus YDL005C, strain med2, stronger effect = lower value",0.981
same,normalized growth,"locus YDL040C, strain nat1, stronger effect = lower value",0.779 (active)
same,normalized growth,"locus YDR001C, strain nth1, stronger effect = lower value",0.94
same,normalized growth,"locus YDR069C, strain doa4, stronger effect = lower value",0.696 (active)
same,normalized growth,"locus YDR137W, strain rgp1, stronger effect = lower value",0.985
same,normalized growth,"locus YDR159W, strain sac3, stronger effect = lower value",1.06
same,normalized growth,"locus YDR195W, strain ref2",0.823 (active)
same,normalized growth,"locus YDR297W, strain sur2, stronger effect = lower value",0.705 (active)
same,normalized growth,"locus YDR334W, strain swr1, stronger effect = lower value",1.03
same,normalized growth,"locus YDR335W, strain msn5, stronger effect = lower value",0.907 (active)
same,normalized growth,"locus YDR392W, strain spt3, stronger effect = lower value",0.803
same,normalized growth,"locus YEL003W, strain gim4, stronger effect = lower value",0.534 (active)
same,normalized growth,"locus YEL037C, strain rad23, stronger effect = lower value",0.785 (active)
same,normalized growth,"locus YEL061C, strain CIN8 (second series), stronger effect = lower value",0.997
same,normalized growth,"locus YER015W, strain faa2, stronger effect = lower value",0.641 (active)
same,normalized growth,"locus YER016W, strain bim1, stronger effect = lower value",0.679 (active)
same,normalized growth,"locus YER111C, strain swi4, stronger effect = lower value",0.987
same,normalized growth,"locus YER155C, strain BEM2 (second series), stronger effect = lower value",0.856 (active)
same,normalized growth,"locus YFR010W, strain ubp6, stronger effect = lower value",0.683 (active)
same,normalized growth,"locus YGL167C, strain pmr1, stronger effect = lower value",1.03
same,normalized growth,"locus YGL173C, strain kem1, stronger effect = lower value",0.677 (active)
same,normalized growth,"locus YGL227W, strain vid30, stronger effect = lower value",0.754 (active)
same,normalized growth,"locus YGL240W, strain doc1, stronger effect = lower value",1.06
same,normalized growth,"locus YGL253W, strain hxk2, stronger effect = lower value",0.761 (active)
same,normalized growth,"locus YHR013C, strain ard1, stronger effect = lower value",0.747 (active)
same,normalized growth,"locus YHR027C, strain rpn1, stronger effect = lower value",0.618 (active)
same,normalized growth,"locus YHR030C, strain SLT2, stronger effect = lower value",0.967
same,normalized growth,"locus YHR079C, strain IRE1, stronger effect = lower value",0.89
same,normalized growth,"locus YHR142W, strain chs7, stronger effect = lower value",0.801 (active)
same,normalized growth,"locus YJL092W, strain hpr5, stronger effect = lower value",0.803 (active)
same,normalized growth,"locus YJL095W, strain BCK1 (second series), stronger effect = lower value",0.785 (active)
same,normalized growth,"locus YJL095W, strain BCK1, stronger effect = lower value",0.935
same,normalized growth,"locus YJL115W, strain asf1, stronger effect = lower value",0.987
same,normalized growth,"locus YJL129C, strain trk1, stronger effect = lower value",0.648 (active)
same,normalized growth,"locus YJL154C, strain vps35, stronger effect = lower value",0.97
same,normalized growth,"locus YJL164C, strain tpk1, stronger effect = lower value",0.379 (active)
same,normalized growth,"locus YJL166W, strain qcr8, stronger effect = lower value",0.583 (active)
same,normalized growth,"locus YJL187C, strain SWE1, stronger effect = lower value",0.846 (active)
same,normalized growth,"locus YJR066W, strain TOR1, stronger effect = lower value",0.851
same,normalized growth,"locus YKL160W, strain elf1, stronger effect = lower value",0.733 (active)
same,normalized growth,"locus YKR026C, strain gcn3, stronger effect = lower value",0.864 (active)
same,normalized growth,"locus YKR091W, strain srl3, stronger effect = lower value",0.875 (active)
same,normalized growth,"locus YLL001W, strain dnm1, stronger effect = lower value",0.662 (active)
same,normalized growth,"locus YLL026W, stronger effect = lower value",0.508 (active)
same,normalized growth,"locus YLL041C, strain sdh2, stronger effect = lower value",0.863 (active)
same,normalized growth,"locus YLR027C, strain aat2, stronger effect = lower value",0.481 (active)
same,normalized growth,"locus YLR113W, strain HOG1, stronger effect = lower value",0.961
same,normalized growth,"locus YLR221C, strain rsa3, stronger effect = lower value",0.541 (active)
same,normalized growth,"locus YLR258W, strain gsy2, stronger effect = lower value",0.529 (active)
same,normalized growth,"locus YLR262C, strain YPT6 (second series), stronger effect = lower value",0.891
same,normalized growth,"locus YLR320W, strain mms22, stronger effect = lower value",0.742 (active)
same,normalized growth,"locus YLR342W, strain FKS1, stronger effect = lower value",0.866 (active)
same,normalized growth,"locus YLR357W, strain rsc2, stronger effect = lower value",1.09
same,normalized growth,"locus YLR370C, strain arc18, stronger effect = lower value",0.704 (active)
same,normalized growth,"locus YLR384C, strain iki3, stronger effect = lower value",0.85 (active)
same,normalized growth,"locus YML120C, strain ndi1, stronger effect = lower value",0.252 (active)
same,normalized growth,"locus YMR058W, strain fet3, stronger effect = lower value",0.587 (active)
same,normalized growth,"locus YMR125W, strain sto1, stronger effect = lower value",0.892
same,normalized growth,"locus YMR129W, stronger effect = lower value",0.659 (active)
same,normalized growth,"locus YMR205C, strain PFK2, stronger effect = lower value",0.751 (active)
same,normalized growth,"locus YMR231W, strain pep5, stronger effect = lower value",0.883 (active)
same,normalized growth,"locus YNL071W, strain lat1, stronger effect = lower value",0.909 (active)
same,normalized growth,"locus YNL183C, strain NPR1, stronger effect = lower value",0.875
same,normalized growth,"locus YNL209W, strain ssb2, stronger effect = lower value",0.53 (active)
same,normalized growth,"locus YNL248C, strain rpa49, stronger effect = lower value",0.827 (active)
same,normalized growth,"locus YNL322C, strain KRE1 (second series), stronger effect = lower value",1
same,normalized growth,"locus YNR049C, strain mso1, stronger effect = lower value",1
same,normalized growth,"locus YOR001W, strain rrp6, stronger effect = lower value",0.365 (active)
same,normalized growth,"locus YOR070C, strain gyp1, stronger effect = lower value",0.607 (active)
same,normalized growth,"locus YOR080W, strain dia2, stronger effect = lower value",0.876 (active)
same,normalized growth,"locus YOR083W, strain WHI5, stronger effect = lower value",0.58 (active)
same,normalized growth,"locus YOR106W, strain vam3, stronger effect = lower value",0.489 (active)
same,normalized growth,"locus YOR231W, strain MKK1, stronger effect = lower value",0.901
same,normalized growth,"locus YOR265W, strain rbl2, stronger effect = lower value",0.61 (active)
same,normalized growth,"locus YOR270C, strain vph1, stronger effect = lower value",0.707 (active)
same,normalized growth,"locus YOR290C, strain snf2, stronger effect = lower value",0.441 (active)
same,normalized growth,"locus YPL051W, strain arl3, stronger effect = lower value",0.653 (active)
same,normalized growth,"locus YPL078C, strain atp4, stronger effect = lower value",0.813 (active)
same,normalized growth,"locus YPL106C, strain sse1, stronger effect = lower value",0.719 (active)
same,normalized growth,"locus YPL240C, strain hsp82, stronger effect = lower value",0.623 (active)
same,normalized growth,"locus YPL256C, strain CLN2, stronger effect = lower value",1.03
